Experimental data from PubChem BioAssay (NCATS).
Results filed as inconclusive are left out. Values without a mark were called inactive. Calls follow the shape of the dose curve; as a rule, active = well fitted inhibition curve with a large enough effect; inconclusive = small, poorly fitted or top-dose-only effect; inactive = flat fitted curve, though single readings scatter.

System: KB-3-1
Assay: Cytotoxic Profiling of Annotated Libraries Using Quantitative High-Throughput Screening (AID 1296008); also: nearly all actives have a fitted effect of over 60% in size
Details: Five cell lines viability, CellTiter-Glo ATP luminescence, 48-72 h, hits give low values
From the text: Cell-based phenotypic screening is a commonly used approach to discover biological pathways, novel drug targets, chemical probes and high-quality hit-to-lead molecules. Many hits identified from high-throughput screening campaign are ruled out through a series of follow-up potency, selectivity/specificity, and cytotoxicity assays. Prioritization of molecules with little or no cytotoxicity for a more in-depth downstream evaluation influence the future direction of projects, so cytotoxicity profiling of the screening libraries at early stage is essential for increasing the likelihood of candidate success. […] For the annotated library, we also examined the primary targets and mechanistic pathways regularly associated with cell death. To our knowledge, this is the first study to use high-throughput screening to profile large libraries for cytotoxicity assessment in both normal and cancer cell lines. In summary, the results generated here constitutes a valuable resource for the scientific community and provides insight on identifying cytotoxic compounds with particular mechanisms of action, and prioritizing compounds with suitable cytotoxicity profile for further evaluation.
A pintool (Kalypsys) was used to transfer 23 nL of compound solution to the 1536-well assay plates. After 48 or 72 hr incubation at 37 degree Celsius, 5% CO2 and 95% humidity, 2.5 uL of CellTiter-Glo (Promega) was dispensed into each well using a dispenser (Aspect Automation, St. Paul, MN) with solenoid valves (Lee Valves, Westbrook CT). Plates were left at room temperature for 10 min before imaging the ATP-coupled luminescence using a ViewLux microplate imager (PerkinElmer, Waltham, MA).
% is scaled to controls: 0 for no effect and ±100 for the full control effect.

| Structure (SMILES) | max response [%] |
| --- | --- |
| CN1C[C@@H]2C[C@H]1CN2c1cc2c(cc1F)c(=O)c(C(=O)O)cn2C1CC1 | -8.4 |
| Cc1cc(C)c(NC(=O)CN(CC(=O)O)CC(=O)O)c(C)c1Br | 14.1 |
| CN(C(=O)c1c(O)c2ccccc2n(C)c1=O)c1ccccc1 | 9.88 |
| Cc1cc(NC(=O)C2=C(O)c3ccccc3S(=O)(=O)N2C)no1 | -4.98 |
| COc1ccc(C(=O)N2CCN(CC(=O)N3CCOCC3)CC2)cc1 | 5.06 |
| O=C(CN1CCNCC1)NC1CCCCC1 | 2.43 |
| C[C@@H](c1ncncc1F)C(O)(Cn1cncn1)c1ccc(F)cc1F (stereo not given in full) | -2.08 |
| CC[C@H](C)[C@H](N)C(=O)O | -15.9 |
| CC(=O)[C@@]1(O)CC[C@H]2[C@@H]3C[C@H](C)C4=CC(=O)C=C[C@]4(C)[C@@]3(F)[C@@H](O)C[C@@]21C | 9.43 |
| CC(=O)Nc1ccc(OCCOCCOc2ccc(NC(C)=O)cc2)cc1 | -2.03 |
| NC(=O)CC[C@@H](N)C(=O)O | -2.46 |
| NNC(=O)CP(=O)(c1ccccc1)c1ccccc1 | -1.94 |
| Cc1c(N(C)C)c(=O)n(-c2ccccc2)n1C | -5.96 |
| CCCOC(=O)c1ccc(N)cc1 | 1.99 |
| CC1CCN(CCCC(=O)c2ccc(F)cc2)CC1 | -11.3 |
| Cc1cccc(Nc2ccccc2C(=O)O)c1C | 3.77 |
| Cc1cccc(C(=O)O)c1O | 2.2 |
| Nc1c2c(nc3c1CCC3)CCCC2 | -0.45 |
| C[N+]1(C)CCCC(OC(=O)C(O)(c2ccccc2)c2ccccc2)C1 (stereo not given) | -3.88 |
| O=C(O)CNC(=O)c1ccccc1I | 7.37 |

| Structure (SMILES) | max response [%] |
| --- | --- |
| c1ccc2[nH]ccc2c1 | -2.84 |
| COc1ccccc1OCC(O)CO (stereo not given) | 4.34 |
| O=C(O)c1ccccc1C(=O)Nc1ccc(S(=O)(=O)Nc2nccs2)cc1 | 5.93 |
| O=C(Cn1ccnc1[N+](=O)[O-])NCCO | 0.623 |
| FC(F)(F)C(Cl)Br (stereo not given) | -3.43 |
| NC(=O)CCCCC1CCSS1 (stereo not given) | -12.5 |
| Cc1onc(-c2ccccc2)c1-c1ccc(S(N)(=O)=O)cc1 | 6.03 |
| CNc1c2c(nn1C)CCCC2 | -8.03 |
| Cc1c(I)c(=O)n(-c2ccccc2)n1C | 2.22 |
| O=c1[nH]cnc2nc[nH]c12 | -17.5 |
| O=C(O)Cc1cn(-c2ccccc2)nc1-c1ccc(Cl)cc1 | 2.82 |
| CC(C(=O)O)c1ccc2c(c1)Cc1cccnc1O2 (stereo not given) | -7.45 |
| O=C(OOC(=O)c1ccccc1)c1ccccc1 | -3.15 |
| NC(=O)NC1NC(=O)NC1=O (stereo not given) | -5.62 |
| CCCCCOC(=O)Nc1nc(=O)n([C@@H]2O[C@H](C)[C@@H](O)[C@H]2O)cc1F | -8.69 |
| NS(=O)(=O)c1cc(-c2nn[nH]n2)c(NCc2cccs2)cc1Cl | -9.88 |
| C/C=C/C(=O)N(CC)c1ccccc1C | 21.1 |
| CN(C/C=C/C#CC(C)(C)C)Cc1cccc2ccccc12 | -0.279 |
| CCOC(=O)OC(C)OC(=O)[C@@H]1N2C(=O)[C@@H](NC(=O)[C@H](N)c3ccccc3)[C@H]2SC1(C)C (stereo not given in full) | -3.71 |
| COc1ccc(-c2cc(=O)c3c(O)cc(O[C@@H]4O[C@H](CO[C@@H]5O[C@@H](C)[C@H](O)[C@@H](O)[C@H]5O)[C@@H](O)[C@H](O)[C@H]4O)cc3o2)cc1O | -15.8 |
